The results in this text go back to PubChem BioAssay (Tox21).

SMILES strings stand for the structures. Records with an inconclusive call do not appear. Where a call stands in place of a potency, no number is given. Active and inactive are the calls of the source. Calls follow the shape of the full dose curve.
Potency is read from the fitted curve at half-maximal effect.

This assay is described as follows: qHTS assay for small molecule agonists of the p53 signaling pathway (AID 651631). Also: nearly all actives have a fitted effect of over 15% in size. The note with it: HCT-116 p53RE-bla reporter, beta-lactamase FRET ratio, 16 h; series mostly up to 73.3 µM; activation: at the top concentration. The text has this: U.S. Tox21 Program National Center for Advancing Translational Sciences [NCATS] NIH Chemical Genomics Center [NCGC] U.S. Environmental Protection Agency [EPA] National Institutes of Environmental Health Sciences [NIEHS] National Toxicology Program [NTP] U.S. Food and Drug Administration [FDA] Tox21 Assay Overview: p53, a tumor suppressor protein, is activated following cellular insult, including DNA damage and other cellular stresses. The activation of p53 regulates cell fate by inducing DNA repair, cell cycle arrest, apoptosis, or cellular senescence. The activation of p53, therefore, is a good indicator of DNA damage and other cellular stresses. The CellSensor p53RE-bla HCT-116 cell line (Invitrogen) contains a stably integrated beta-lactamase reporter gene under control of the p53 response elements. The activation of the reporter gene under culture conditions can be detected by fluorescence intensity. This cell line was used to screen the Tox21 compound library in a 1536-well plate format and to identify agonists that activate the p53 signaling pathway.
Tox21 Assay Protocol Summary: The p53RE-bla cells were dispensed at 4,000 cells/5 ul/well in 1536-well black wall/clear bottom plates using a Multidrop dispenser. After the assay plates were incubated at a 37 C/5% CO2 incubator for 5 hours, 23 nL of compounds dissolved in DMSO, positive controls or DMSO only was transferred to the assay plate by a pin tool. The plates were incubated at 37 C for 16 hours. After 1 uL of LiveBLAzerTM B/G FRET substrate was added using a Flying Reagent Dispenser, the plates were incubated at room temperature for 2 hours, and fluorescence intensity was measured by an Envision plate reader.
For orientation: Quantitative high-throughput screening tests each substance at several concentrations.
In the case of `C=C(CC(=O)O)C(=O)O`, the Potency entry is “inactive”.
The same measure, in the same setting: in the case of `CCCCCC(C)=O` it was “inactive”.
With `O=C1C(N(CO)C(=O)NCO)N(CO)C(=O)N1CO` (stereo not given), the “activation” value is -1.28% (inactive).
For `O=C1OC(=O)c2c(Cl)c(Cl)c(Cl)c(Cl)c21`, the “activation” value is -3.15% [at 95.1 µM] (inactive).
Consider `CCCCC(=O)O`, for which the Potency entry was “inactive”.
On the same count and under the same terms, in the case of `NC1CCCCC1N` (stereo not given) it was “inactive”.
In the case of `CCCOC(=O)NCCCN(C)C`, the “activation” value was 0.403% (inactive).
Turning to `O=[N+]([O-])c1cc(C(F)(F)F)ccc1Cl`, the “activation” value is -3.15% [at 95.1 µM] (inactive).
Turning to `NC(=O)NC(N)=O`, the Potency entry is “inactive”.
For `COC(=O)CCCCC(=O)OC`, the Potency entry is “inactive”.
The same measure, in the same setting: in the case of `O=c1n(CCCN2CCN(c3cccc(Cl)c3)CC2)nc2ccccn12` it was “inactive”.
In the case of `Oc1ccc(Cc2ccccc2O)cc1`, the “activation” value is -2.75% (inactive).
Consider `Cc1ccc(Cl)cc1`, for which the Potency result was “inactive”.
Turning to `CC(C)(C)NC[C@H](O)COc1nsnc1N1CCOCC1`, the Potency entry was “inactive”.
The same measure, in the same setting: in the case of `O=Cc1ccc(CO)o1` it was “inactive”.
Regarding `O=C(NCC1CCCCN1)c1cc(OCC(F)(F)F)ccc1OCC(F)(F)F` (stereo not given), the “activation” value was -2.17% (inactive).
As for `C[Si](C)(C)N[Si](C)(C)C`, the “activation” value was -1.08% (inactive).
With `COc1ccc2cc3[n+](cc2c1OC)CCc1cc2c(cc1-3)OCO2`, the Potency was 61.6 µM (active).
Consider `CCc1cccc(CC)c1N`, for which the “activation” value was -1.97% [at 95.1 µM] (inactive).
For the compound `CCCCC(CC)COC(=O)c1ccc(C(=O)OCC(CC)CCCC)cc1` (stereo not given), the “activation” value is -4.08% (inactive).
Consider `O=C(O)C1=NN(c2ccc(S(=O)(=O)O)cc2)C(=O)C1`, for which the “activation” value was -2.83% (inactive).
The same measure, in the same setting: in the case of `CC1(C)C(=O)N(Cl)C(=O)N1Cl` it was -2.49% (inactive).
With `CCCCCNCCCCC`, the Potency result was “inactive”.
As for `Cc1ccc(C(C)C)cc1`, the Potency result was “inactive”.
As to `O=C(c1ccccc1)c1ccc(O)c(O)c1O`, the Potency entry was “inactive”.
Regarding `COC(=O)OC`, the Potency result is “inactive”.
For `O=c1c(O)c(-c2ccc(O)c(O)c2)oc2cc(O)cc(O)c12`, the Potency was 49 µM (active).
For the compound `CCOC(=O)CC(=O)OCC`, the Potency result was “inactive”.
Turning to `CC(=O)OCc1ccc2c(c1)OCO2`, the Potency entry was “inactive”.
Consider `CC(=O)OC[C@H]1O[C@@](COC(C)=O)(O[C@H]2O[C@H](COC(C)=O)[C@@H](OC(C)=O)[C@H](OC(C)=O)[C@H]2OC(C)=O)[C@@H](OC(C)=O)[C@@H]1OC(C)=O`, for which the Potency entry was “inactive”.
The same measure, in the same setting: in the case of `O=[N+]([O-])c1ccccc1C(F)(F)F` it was “inactive”.
For `Clc1cccc(Cl)c1NC1=NCCN1`, the “activation” value is 3.54% (inactive).
Consider `CC(=O)CC(=O)N(C)C`, for which the Potency entry was “inactive”.
Take `CC(=O)Nc1ccc(CC(=O)O)cc1`: the Potency entry was “inactive”.
Same read-out and setting: in the case of `CCCCCCCC(=O)O` it was “inactive”; in that of `CCCCCCCCC(=O)O`, “inactive”.
In the case of `CC(C)c1ccc(C(C)C)cc1`, the “activation” value is -2.26% (inactive).
Turning to `CN1CCCC1=O`, the “activation” value was 2.13% [at 95.1 µM] (inactive).
With `Cc1ccccc1C=O`, the Potency entry is “inactive”.
Take `N#CCC(=O)O`: the Potency result is “inactive”.
